# Measurements: article PMC12136788
# Where a chain is given by its changes, count along the chain named. Over roughly 24,000 sequences, “enrichment r” has its median near 0.99; the highest 2% begin near 3.7. This is one part of a sample in which the highest values are shown more often than they occur.
# T1: UNK ZnF1-3 (human, UniProt Q9C0B0 31-174)
# T1 sequence: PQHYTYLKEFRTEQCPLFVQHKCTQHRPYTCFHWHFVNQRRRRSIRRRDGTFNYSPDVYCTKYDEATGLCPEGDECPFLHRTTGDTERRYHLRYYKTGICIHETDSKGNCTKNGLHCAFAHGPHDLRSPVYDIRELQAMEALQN
# B1: chr2:42509997:42509998:+_ENSG00000143924_ENST00000318522|hu_mus|hu_hu_hu_mus_True|28_48 (ssRNA)
# RNA: GGGAGUUCUACAGUCCGACGAUCUCGCUGAGUCCUCUCCUCAUAAUUAAACAGGACUACCACUGAGGCGAUAAAAUAAACUAUCUCCCCGGUCGGAAGCAGGUAUACAUUAGCUCUACAGUCCUUUCCUCGAUAACCGUAUACCAACAGAGGAUUGAGCAUCA
# B2: chr3:108363203:108363204:-_ENSMUSG00000068732_ENSMUST00000090546|mus_hu|FALSE|FALSE (ssRNA)
# RNA: GGGAGUUCUACAGUCCGACGAUCCCAGGUUUUGAGACGAGGUACUUUCUUGAAGUAGGCACAGGUGCAAACAAAGAGCAAACCAAACACCAGAAUCCCAUCCAAGGAGUACACGUUCGUCAUGGCGGCUGGCCCUGGACCUGGCAACAGAGGAUUGAGCAUCA
# B3: chr2:216981417:216981418:+_ENSG00000079246_ENST00000392132|hu_hu|hu_hu_hu_mus_True|48_58 (ssRNA)
# RNA: GGGAGUUCUACAGUCCGACGAUCCUGAUACUGGUCCUUGCCAGCAAGGGCAUUAUCAGUGCCAUCUGUGCCAUAGAGGACUAAAGCAAUCUCAUCCUUGCUCUCCGAAAAUACCUGUCGUUGGACAAACAUAGUCAUCACUUUCAACAGAGGAUUGAGCAUCA
# B4: 91404753_91404873_2338_CDS_ENSG00000122482_ENST00000337393|human|control|control (ssRNA)
# RNA: GGGAGUUCUACAGUCCGACGAUCAGGUUUUUGGUCAACGCUGCUUUUAAUUGUAACAUUCUUAUGAGGAGAGCUGUUUUGAUUGCACAUGUUUACACCUGAUUGGGCAAUGCUUUUCCGAGCUUUCUGUAUUCUGUGUGGCCGCAACAGAGGAUUGAGCAUCA
# B5: chr2:153593888:153593889:+_ENSMUSG00000027479_ENSMUST00000028981|mus_mus|FALSE|FALSE (ssRNA)
# RNA: GGGAGUUCUACAGUCCGACGAUCCUCAGUAGUGGGUAACACAUUUUGCAGAGUUCGCCAAACAAAGGAAUUGAAUAGGCUAUGGGUAAAGCAAUUGAGGGAGAAUUAAGGAAUGAAGUAUUUUAAAUAUUAAUAUUUCAGUCACAACAGAGGAUUGAGCAUCA
# B6: chr2:153593888:153593889:+_ENSMUSG00000027479_ENSMUST00000028981|mus_hu|FALSE|FALSE (ssRNA)
# RNA: GGGAGUUCUACAGUCCGACGAUCAGUAGUGGGUGAGACACAUUUUGCAGAAUCCUGCCAAACAAAGGAACUGAAUAGGCUGUGGGCAAAGCAAAUGAGGGAGAGUUAAGGAAUGAAGUAUUUUAAAUAUUAAUAAUUAAUUCACAACAGAGGAUUGAGCAUCA
# B7: 77768493_77775406_9844_CDS_ENSG00000091656_ENST00000521891|human|control|control (ssRNA)
# RNA: GGGAGUUCUACAGUCCGACGAUCACUGCUGAGAGACAGGGCAGGAGACGAAGUAGCUGAAGUAGGAAACCCAAGCAUGCCUGCACCGGGAGGUGUUAAAGUGUUUGAAUUUUGUGGAAAUCCCGGCAAGGAGGAUGGACCGUUCAACAGAGGAUUGAGCAUCA
# B8: chr6:39351226:39351227:-_ENSMUSG00000029922_ENSMUST00000031985|mus_hu|FALSE|FALSE (ssRNA)
# RNA: GGGAGUUCUACAGUCCGACGAUCGACAAAGUUAGAUGUGAUCCGGCAUUCUGGGCAGGACUUUAUGAUCUUGCUCUCAAAUUGCUUAGCACUCCUCCACUUGCGAAUGCACUUGAGACAGUAGGUGUGGUUGCAGUUGGAGAGCAACAGAGGAUUGAGCAUCA
# B9: chr3:54535082:54535083:-_ENSMUSG00000027752_ENSMUST00000029316|mus_mus|FALSE|FALSE (ssRNA)
# RNA: GGGAGUUCUACAGUCCGACGAUCGCAGGCAUCCAAAAUGUUCCCAUCGUAGUCUAGACAAAUGAGGUCACAGUAUAGAACCCAAGCAAGCUUGCCUGGAGAAAUGCAUAAAUCCUCUUUCUUAAUCACCUGUGAGUUGUCAACCAACAGAGGAUUGAGCAUCA
# B10: chr4:144447494:144447495:+_ENSG00000153147_ENST00000283131|hu_hu|motif|central (ssRNA)
# RNA: GGGAGUUCUACAGUCCGACGAUCCCAGUUGUGUAAUGUAGACUUAGGAACCAAAACCAUAUGAGGCCCAGGAAUGUUUCGGUAAUGUUUCAUGUACCCAAGAAGAGAAAUUGUUUGAAGAGUCUUUCCUAGGCCCAUUUCAUCCAACAGAGGAUUGAGCAUCA
# B11: chr2:69570450:69570451:+_ENSMUSG00000042133_ENSMUST00000090858|mus_hu|FALSE|FALSE (ssRNA)
# RNA: GGGAGUUCUACAGUCCGACGAUCACAAAGACAACGAAAGUUCUCGCAUGUUUUGGGGCACACAUCAGAAAAUAAUUCAAAGACAACUCUUCCAGCAGGUUGAUUGUUAAUGGCAAUGUCAAAAAAACAUCGAGGACGUUGAACCAACAGAGGAUUGAGCAUCA
# B12: chr11:75578338:75578339:+_ENSMUSG00000020849_ENSMUST00000067664|perfect_dup|motif|central (ssRNA)
# RNA: GGGAGUUCUACAGUCCGACGAUCAAAGGGGAGGGGAGAAAAAAAAAAAAGAAAAAGAAAGAAAAACAACAGGGCAGGAACCGGAAUUCUGAGACCAAAUGUGAAAGUCAAAUUUGGUGGUUCUCAGUGACAAUGGGGAACUUCCAACAGAGGAUUGAGCAUCA
# B13: chr7:135839593:135839594:+_ENSMUSG00000042105_ENSMUST00000151237|mus_hu|FALSE|FALSE (ssRNA)
# RNA: GGGAGUUCUACAGUCCGACGAUCAGAAUCAGUCACUUCAACAGAGUAAAGCUCUAAAGACACCAGACGAACCAAUACUUGUUGGAAUAUGCCAUACAACUUUCUUACUGUGGGGAUUACAGGGGCAGCCCUGGUUCUGUGUGGCAACAGAGGAUUGAGCAUCA
# B14: 18505133_18505253_973_CDS_ENSG00000101310_ENST00000262544|human|control|control (ssRNA)
# RNA: GGGAGUUCUACAGUCCGACGAUCUUCACAGCUUAGCUCAUGAACCUGCACCAUCCUUCCAAAUGUGAUCAGACCCACCAGAGCAUCUGGAGGAAGAAGACUCAGGGACAUCUGCAGGGACUCUUUGAGUGCUUGAAGGUCAUCCAACAGAGGAUUGAGCAUCA
# B15: chrX:7701523:7701524:-_ENSMUSG00000031166_ENSMUST00000033506|mus_mus|FALSE|FALSE (ssRNA)
# RNA: GGGAGUUCUACAGUCCGACGAUCCAGGCAAGUGUGGGGUCCACCCAAACAGUAGCUGCCAAUGUUGGGGAGUUUGACAACCUAACCUGGUGAAAGCCCCGUGGUUGAACUUAACAUUCUGCACCUAAUUUCCCUACUGCUGUCCAACAGAGGAUUGAGCAUCA
# B16: chr11:75578338:75578339:+_ENSMUSG00000020849_ENSMUST00000067664|perfect_dup|FALSE|FALSE (ssRNA)
# RNA: B12 RNA with G82U, G83A
# B17: chr4:99801976:99801977:-_ENSG00000151247_ENST00000280892|hu_hu|motif|central (ssRNA)
# RNA: GGGAGUUCUACAGUCCGACGAUCAACACAUUUAUGGAUUCUGGGGAUGUGUACUGUAAUUCUUUGAUUGGGAUAGUGGAAACUCGGGCCAAAAAAAAAAAAAAAAAUGAACACAGAAGUACAAGACAAAGGCGAAUGAGACUUCAACAGAGGAUUGAGCAUCA
# B18: chr4:124323795:124323796:+_ENSG00000164056_ENST00000339241|hu_hu|motif|central (ssRNA)
# RNA: GGGAGUUCUACAGUCCGACGAUCCCAUGAGUUAGACCUUGGCAACAGGGGAAGAGAAGGUGGGAAACAGGGAAAAAUUCGGAAGAAAACAAAAACAAAAACAAAAACAAAAAACAGCCACAACUUGAAAGCUAAAAGUUCAGGCAACAGAGGAUUGAGCAUCA
# B19: chr4:124323795:124323796:+_ENSG00000164056_ENST00000339241|hu_hu|FALSE|FALSE (ssRNA)
# RNA: B18 RNA with G80U, G81A
# B20: chr7:116176368:116176369:+_ENSMUSG00000031028_ENSMUST00000033341|mus_hu|FALSE|FALSE (ssRNA)
# RNA: GGGAGUUCUACAGUCCGACGAUCAGACACACACAUACACAGACGGACACAGAGCACCUUGGAGCCAGAAGGAAAGGAAAGCUAGACUUGGAGAAGAGUUGGGGAAGUGAACUUCACCACUCUGCAGAAUUGUUCUGGGGCAGACAACAGAGGAUUGAGCAUCA
# B21: chr15:103023242:103023243:-_ENSMUSG00000009575_ENSMUST00000118152|mus_hu|FALSE|FALSE (ssRNA)
# RNA: GGGAGUUCUACAGUCCGACGAUCAACAUCUGAACUAGCAGCUUUGAUGAGGGGUGGGGGGCAGAAAAUUUGCCGAGUCACUAAGUAGUUCCAGUCUUGGAGACAGCUCAGUGAGGACCAAAGCCUGUGUGUCAGGCUUAAACUCAACAGAGGAUUGAGCAUCA
# B22: 36153137_36166621_529_CDS_ENSG00000145604_ENST00000274255|human|control|control (ssRNA)
# RNA: GGGAGUUCUACAGUCCGACGAUCCGCUAGGCGAUACCACCUCUUACAAACACCAGAGACCUUUAGCAGCUCAGGGAGGCACAGACAGGAAAAGAUUCCCAAGAGCAGCUCAUCCGGAAGGGAGUCCCAUGAAACACCUGGAAACAACAGAGGAUUGAGCAUCA
# Molecular target: T1, UNK ZnF1-3
# Experiment: nsRBNS (natural sequence RNA bind-n-seq); RBNS binding buffer (assumed for nsRBNS): 25 mM Tris pH 7.5, 150 mM KCl, 3 mM MgCl2, 0.01% Triton X-100, 500 ug/ml BSA, 20 U/ml SUPERase-In, 4 C; UNK is unkempt and MSI1 is Musashi-1; names of the RNAs are library labels; protein concentration not given here; high values mean tight binding
row,Binder,binding signal
1,B1,1.03 enrichment R
2,B2,1.56 enrichment R
3,B3,0.722 enrichment R
4,B4,0.646 enrichment R
5,B5,2.24 enrichment R
6,B6,4.38 enrichment R
7,B7,1.52 enrichment R
8,B8,0.754 enrichment R
9,B9,1.32 enrichment R
10,B10,1 enrichment R
11,B11,1.49 enrichment R
12,B12,5.06 enrichment R
13,B13,1.69 enrichment R
14,B14,1.32 enrichment R
15,B15,1.26 enrichment R
16,B16,4.7 enrichment R
17,B17,3.29 enrichment R
18,B18,3.58 enrichment R
19,B19,4.13 enrichment R
20,B20,3.99 enrichment R
21,B21,1.22 enrichment R
22,B22,1.46 enrichment R
